High-throughput results (PubChem BioAssay)
HCV inhibitor – blocks hepatitis C virus. Potency, µM (doses to about 41.8 µM), actives largely listed as inhibitors. Huh7.5.1 HCVcc-Cre infection, luciferase reporter, 44 h. hit rate 3.4% among 340,000
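Cells seeded at 1,000/well and cultured 4 h, then compounds added followed by HCVcc-Cre virus (~0.5 moi). After 44 h further culture, luciferase substrate was added, plates held 15 min at room temperature, and luminescence read for 15 sec.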
Pf growth 48h – P. falciparum growth inhibition at 48 hours (one generation); AID 504832; Potency, µM (series often up to 28.7 µM), hits mostly inhibitors; hit rate 5.9% among 310,000; P. falciparum luciferase growth in erythrocytes, 48 h
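A one-generation exposure of luciferase-tagged malaria parasites in RPMI 1640/Albumax erythrocyte culture, 37 C and 5% CO2. Inhibition is inferred from decreased luminescence after adding detection reagent.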
HCMV antiviral – inhibitors of human cytomegalovirus; HFF cells, HCMV-luciferase reporter, 72 h; active compounds read low; activity change, negative = inhibition, % at 57.5 µM; hit rate 4.5% among 410,000; in the data active = activity change below about -60%; inconclusive = no clear call, values can overlap the other calls; inactive = above about -39%
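Screen run at 2 compound doses on HFFs infected with reporter HCMV, MOI 1 PFU/cell. Luciferase activity from cell lysates at 72 h post infection gave inhibition relative to buffer-only and Salinomycin wells.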
Pf growth 96h – P. falciparum growth inhibition at 96 hours; P. falciparum luciferase reporter growth, 96 h; hit rate 6.9% among 320,000; Potency, µM (highest dose often 28.7 µM), actives largely listed as inhibitors
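96 h incubation, 37 C, 5% CO2, of luciferase-reporter P. falciparum-infected RBCs (2% hematocrit, 0.05% parasitemia final) with test compounds; endpoint luminescence.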
Hits are given with their value; n = inactive; u = inconclusive; x = not tested or not shown; ! = repeats disagree. This is a sample that favours compounds with a hit; in the whole collection about 13% have one here. Unless noted, calls follow the shape of the dose curve; as a rule, active = well fitted inhibition curve with a large enough effect; inconclusive = small, poorly fitted or top-dose-only effect, or another doubt; inactive = no such curve, though single readings can be large or run the other way.

SMILES | HCV inhibitor | Pf growth 48h | HCMV antiviral | Pf growth 96h
CCOc1ccc2ncc3c(-c4ccc(C)cc4)nn(-c4cccc(F)c4)c3c2c1 | x | x | n | x
COc1ccccc1-n1c(=O)c2c3c(sc2n(C)c1=O)CN(C(C)=O)CC3 | x | x | n | x
COc1cccc(CNCCO)c1OCc1ccc(Cl)cc1 | n | n | n | u
Cc1cc(CN2CCN(c3cccc(C)c3C)CC2)cs1 | x | x | -69 | x
COc1cc(C(=O)Nc2cc(OC)c(OC)c(OC)c2)ccc1OCc1c(C)noc1C | 11µM | x | n | x
O=C(/C=C/c1cccc(F)c1)NC1CCN(Cc2ccccc2)CC1 | n | n | -63 | n
Cc1ccccc1CS(=O)(=O)c1snnc1C | n | n | n | n
NS(=O)(=O)c1ccc(NC(=S)NCCc2ccccc2)cc1 | n | n | n | n
O=C(NCc1ccc2c(c1)OCO2)[C@@H]1[C@@H](CO)[C@@H]2Cn3c(cccc3=O)[C@H]1N2Cc1cccnc1 | x | x | n | x
COc1ccc(C(=O)Nc2nc3ccc(S(=O)(=O)N4CCCC4)cc3s2)cc1 | x | x | n | x
O=C(CN1C(=O)COc2ccc(S(=O)(=O)N3CCCC3)cc21)N1CCN(c2ccccc2)CC1 | x | x | n | x
CCOC(=O)c1c(C)nn(Cc2ccccc2)c1N | n | n | n | 5.2µM
COc1ccc(CCNc2nc(-c3ccco3)cc(C(F)(F)F)n2)cc1OC | n | u | n | u
CC(C)CCn1c(=O)c(C(=O)NCc2ccc3c(c2)OCO3)c(O)c2ccccc21 | u | 5.9µM | n | u
Cc1cnc(C(=O)N2CCc3c([nH]c4ccccc34)C2c2ccc(F)cc2)cn1 (centres undefined) | n | 5.22µM | n | u
CCCCOc1ccc(C(=O)N/C(=C/c2cccc([N+](=O)[O-])c2)C(=O)O)cc1 | n | n | n | n
Cc1ccnc(NC(c2cc(C)ccc2O)c2ccc3cccnc3c2O)c1 (centres undefined) | x | x | n | x
O=C(c1ccc(CSc2nc3ccncc3n2Cc2ccccc2)cc1)N1CCCCCC1 | x | x | n | x
O=C(CCCNC(=O)c1ccc(Cl)cc1)Nc1ncccc1O | n | u | n | 8.3µM
COc1ccc(C(C)=O)cc1COC(=O)c1ccc2c(c1)OCCO2 | 11µM | n | n | n
CS(=O)(=O)c1nc(-c2cccs2)cc(C(F)(F)F)n1 | x | n | x | 13µM
COC(=O)C1=C(c2ccc(F)cc2OCc2ccccc2)C[C@@H]2CC[C@H]1N2C(=O)NCCOc1ccccc1Cl | u | 2.6µM | n | u
CN(C)c1ccc(C=Cc2ccnc3c(O)cccc23)cc1 | x | x | -99 | x
CCCCc1ccc(NC(=O)C(=O)NCCN2CCN(Cc3ccc([N+](=O)[O-])cc3)CC2)cc1 | u | u | -60 | u
COc1ccc(NC(=O)CSc2ccc(-c3ccco3)nn2)cc1 | n | n | -65.9 | n
SMILES | HCV inhibitor | Pf growth 48h | HCMV antiviral | Pf growth 96h
CN(CC(=O)Nc1ccccc1Cl)C(=O)c1cccc(S(=O)(=O)N2CCN(c3ccccc3)CC2)c1 | u | x | -77.3 | x
CCC(=O)N1CCc2cc(Br)cc(S(=O)(=O)N3CCC(C(=O)N(CC)CC)CC3)c21 | x | x | n | x
O=C(c1ccc(Cl)cc1)C1CCCN(Cc2cccn2-c2ccccn2)C1 (centres undefined) | n | u | n | n
CS(=O)(=O)c1nc(-c2ccc(F)cc2)cc(C(F)(F)F)n1 | 6.3µM | n | -99 | n
O=C1C2CCCN2C(c2ccc(F)cc2)N1c1ccc(Cl)cc1 (centres undefined) | n | x | -77.1 | n
COc1cc(NC(=O)c2ccc(OCc3c(C)noc3C)c(OC)c2)cc(OC)c1 | u | x | n | x
COCC(=O)N1c2nc(C(C)C)nn2C2(CCCCC2)[C@@H]2CCCC[C@@H]21 | x | x | n | x
O=[N+]([O-])c1ccc(NC(=S)NCc2ccncc2)cc1 | u | n | n | u
CC1=C(C(=O)Nc2cccc(C(=O)NC3CCCC(C)C3C)c2)SCCO1 (centres undefined) | 12.6µM | n | n | u
Cc1c(CCOC(=O)c2ccccc2)sc[n+]1Cc1ccccc1 | n | 5.22µM | n | n
CCN(CC)C1Oc2cc3c(cc2C(c2cc(OC)c(O)c(OC)c2)C1C)OCO3 (centres undefined) | n | x | n | x
O=C(c1ccccc1CCc1ccccc1)N1CCOCC1 | n | n | -103.8 | x
CCOC(=O)C(=CNc1cc(Cl)c(-c2ccco2)c(Cl)c1)C(=O)OCC | 13µM | 12µM | n | n
Cc1ccc(NC(=O)CSc2nc3ccc(NC(=O)c4cccc(Cl)c4)cc3s2)c(C)c1 | x | x | n | x
CCOC(=O)c1cc(-c2ccccc2)n(CCCC(=O)Nc2cccc(Cl)c2C)c1C | x | x | n | x
Cc1cc(S(=O)(=O)Nc2cccc(C(=O)O)c2)c(C)c(S(=O)(=O)c2ccccc2)c1 | x | x | n | x
CN(C)CCNC(=O)c1cccc2[nH]c(-c3ccncc3)nc12 | u | x | -100 | x
Cc1ccc(NC(=O)Cn2cnc3sc(C(=O)O)c(C)c3c2=O)cc1Cl | x | x | n | x
CCc1ccc(NC(=O)CSc2nc3ccccc3nc2Cc2ccccc2OC)cc1 | x | x | n | x
CCn1c(=O)c(C(=O)NCc2ccc(OC)cc2)c(O)c2ccccc21 | n | n | n | n
COc1ccc2c(c1)[C@@H](NS(C)(=O)=O)[C@H](C)[C@@H](C(C)C)N2 | x | x | n | x
Cc1cccc(NC(=O)C(=O)NCCc2csc(-c3ccc(F)cc3)n2)c1C | x | x | n | x
Cc1ccc(-n2c(C)cc(C(=O)CN3CCOCC3)c2C)cc1C | n | n | n | n
CCCCCC(=O)N/N=C/c1ccc([N+](=O)[O-])o1 | u | x | n | x
CCCCN(CC)CCNC(=O)Cn1cnc2sc(C)c(S(=O)(=O)N3CCN(c4ccccc4OC)CC3)c2c1=O | x | x | n | x
SMILES | HCV inhibitor | Pf growth 48h | HCMV antiviral | Pf growth 96h
COc1cc(Cl)c(C)cc1NC(=O)c1cc2c(=O)oc3ccccc3c2s1 | x | x | n | x
CCOc1ccc(CNC(=O)c2ccc3c(Cl)c4c(nc3c2)CCCC4)cc1 | x | x | n | x
COC(=O)C1=C(c2ccc(Cl)c(C(F)(F)F)c2)C[C@@H]2CC[C@H]1N2C(=O)NCCOc1ccccc1Cl | 10µM | 9.3µM | x | 6.6µM
Cc1nn(-c2ccccc2)c(C)c1C(=O)OCC(=O)c1c(N)n(CC(C)C)c(=O)n(C)c1=O | 5.6µM | u | -79 | u
O=C(Cc1ccccc1)c1ccccc1C(=O)N1CCCCC1 | 3.16µM | x | n | n
CCNC(=O)N1c2ccc(OCC)cc2C(C)=CC1(C)C | n | n | n | x
O=[N+]([O-])c1ccc2c3n([n+]([O-])c2c1)CCN=C3c1ccc(Cl)cc1 | u | 11.7µM | n | u
O=S1(=O)CCO[C@H]2Cc3ccccc3[C@H]2N1Cc1ccccc1Br | u | n | n | 17µM
O=C(c1ccc(F)cc1)C1CCN(C(=O)c2ccccc2)CC1 | n | n | n | u
C=CCN(c1ccc(C(=O)NCCSc2ccccc2)cc1)S(C)(=O)=O | n | n | n | 15µM
CCOc1ccc(CCNc2ncnc3onc(-c4ccc(F)cc4)c23)cc1OCC | x | x | n | x
